Molecules are shown by their SMILES. Values without a mark were called inactive. Active and inactive are the calls of the source. The call rests on the fitted dose curve; in most records, active means well fitted activation curve with a large enough effect; inconclusive means small, poorly fitted or top-dose-only effect; inactive means no such curve, though single readings can be large or run the other way.
Potency means the concentration at half of the fitted maximal effect.

Cytochrome P450 3A4 (Homo sapiens), sequence (P08684 whole entry, looked up): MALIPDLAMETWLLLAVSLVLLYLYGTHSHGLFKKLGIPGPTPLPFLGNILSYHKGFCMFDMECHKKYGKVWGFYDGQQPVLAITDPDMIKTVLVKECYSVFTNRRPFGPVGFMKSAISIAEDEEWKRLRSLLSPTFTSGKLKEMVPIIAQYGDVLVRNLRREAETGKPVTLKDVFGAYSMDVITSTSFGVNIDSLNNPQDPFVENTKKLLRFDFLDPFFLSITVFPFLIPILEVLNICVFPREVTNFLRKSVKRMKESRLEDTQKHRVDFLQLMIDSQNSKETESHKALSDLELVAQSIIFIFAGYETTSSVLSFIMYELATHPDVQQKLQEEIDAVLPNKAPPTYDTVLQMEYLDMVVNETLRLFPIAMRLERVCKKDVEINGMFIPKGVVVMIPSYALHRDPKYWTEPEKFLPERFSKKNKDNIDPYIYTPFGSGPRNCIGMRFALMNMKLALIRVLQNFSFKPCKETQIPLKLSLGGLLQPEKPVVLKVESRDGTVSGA

This test concerns the target Cytochrome P450 3A4 (Homo sapiens) (UniProt P08684). Description: qHTS Assay for Activators of Cytochrome P450 3A4 (AID 885). Further: nearly all actives have a fitted effect of over 65% in size. Particulars: recombinant CYP3A4, Luciferin-PPXE luminescence, 60 min; series mostly up to 57.1 µM; activity change, positive = activation: at the top concentration. As to the method: NIH Molecular Libraries Screening Centers Network [MLSCN]
NIH Chemical Genomics Center [NCGC]
The P450 gene superfamily is involved in the metabolism and clearance of xenobiotics. This assay used human CYP3A4 to measure the dealkylation of luciferin-6' phenylpiperazinylyl (Luciferin-PPXE; […]) to luciferin. The luciferin is then measured by luminescence after the addition of a luciferase detection reagent. Luciferin-PPXE concentration in the assay was equal to its KM for CYP3A4. Inhibitors and some substrates limit the production of luciferin, and decrease measured luminescence; activators increase the production of luciferin and luminescence.
NCGC Assay Protocol Summary:
Two uL of enzyme and substrate mix (final concentrations: 20nM CYP3A4, 25uM Luciferin-PPXE, 200mM KPO4) were dispensed into a white, solid bottom 1536-well microtiter plate. 23nL of compound was transferred by a pin tool. The plate was incubated at RT for 10 min. Two uL of an NADPH regeneration solution (Promega supplied reagent) was dispensed and the reaction was allowed to continue for 60 min at RT. Then the reaction was stopped by reconstituted luciferin detection buffer. After another 20 min of incubation the plate was read on the ViewLux (Perkin Elmer) at 60 sec exposure and 2x2 binning. This protocol was carried out with Promega-Glo reagents and further information can be found at http://www.promega.com/tbs/tb325/tb325.pdf. Data were normalized to the to AC100 inhibition (57 uM ketoconazole).
Keywords: P450, CYP2D6, Luciferase, MLSMR, MLSCN, NIH Roadmap, qHTS, NCGC
For orientation: Quantitative high-throughput screening tests each substance at several concentrations.
As for `CC(C)=CCOc1cc2oc(=O)ccc2cc1O`, the “activity change, positive = activation” value was -65.1%.

Take `CC(=O)OC1CC2C(C)(C)C(O)C=C[C@@]2(C)C2CC[C@@]3(C)C(c4ccoc4)OC(=O)C4OC43[C@]12C` (stereo not given in full): the “activity change, positive = activation” value is -56%. The same measure, in the same setting: the figure for `CC(=O)OCC1=C(C(=O)O)N2C(=O)C(NC(=O)Cc3cccs3)C2SC1` (stereo not given) is -42.4%; for `COc1ccc(-c2oc3ccccc3c(=O)c2O)cc1OC` it is -62.1%. `CC1(C)C(=O)C2C[C@]3(O)C4=CC(=O)OC(c5ccoc5)[C@]4(C)CCC3[C@](C)(C2=O)C1CC(=O)O` (stereo not given in full): the “activity change, positive = activation” value was -47.9%.

With `Clc1ccc(CC[C@H](Cn2ccnc2)Sc2c(Cl)cccc2Cl)cc1`, the “activity change, positive = activation” value was -81.4% [at 25.6 µM]. For the molecule `C=CCCCCCCCCCCCC(O)CC(O)COC(C)=O` (stereo not given), the “activity change, positive = activation” value is -47%. As for `C[C@]12C=CC(=O)C=C1CCC1C2C(O)C[C@]2(C)C1CC[C@]2(O)C(=O)CO` (stereo not given in full), the “activity change, positive = activation” value was -33.9%.

In the case of `CC(=O)OC1CC(OC(C)=O)[C@]2(C)C(CC(OC(C)=O)[C@]3(C)C2CC[C@@]2(C)C(c4ccoc4)OC(=O)C4O[C@]432)C1(C)C` (stereo not given in full), the “activity change, positive = activation” value was -92.5%. On to `CC1(C)OC2CC3C4CCC5=CC(=O)CCC5(C)C4(F)C(O)CC3(C)[C@]2(C(=O)CCl)O1` (stereo not given in full), for which the “activity change, positive = activation” value was -54.3%. With `Cc1ccc2c(c1)CC[C@H]1CC(=O)CC[C@@]21C`, the “activity change, positive = activation” value was -80.7%.

For `CS(=O)(=O)Nc1cccc(-c2nc(Nc3ccc(F)cc3)c3ccccc3n2)c1`, the “activity change, positive = activation” value was -108%. The same measure, in the same setting: the same measure for `C=C1C(=O)OC2CC1C(OC(C)=O)CC(C)=CCCC(C)=CCC[C@@]2(C)O` (stereo not given in full): -30.3%. On to `C/C=C(/C)C(=O)OC1Cc2c(ccc3ccc(=O)oc23)OC1(C)C` (stereo not given), for which the Potency is 15.8 µM (active). `CCCCN1CCCCC1C(=O)Nc1c(C)cccc1C` (stereo not given): the “activity change, positive = activation” value is -48%. For the molecule `C[C@H]1C[C@]2(O[C@@H]2C)C(=O)O[C@@H]2CCN(C)C/C=C(/COC(=O)[C@]1(C)O)C2=O`, the “activity change, positive = activation” value is -35.8%. As for `CC1=CC(=O)C2C(C)(C)CCC[C@@]2(C)[C@@]1(O)CCc1ccoc1` (stereo not given in full), the “activity change, positive = activation” value was -68.2%.

Consider `O=c1cc(-c2ccc(O)cc2)oc2cc(O)ccc12`, for which the “activity change, positive = activation” value was -58.1%.

As for `CC(C)c1ccc2c(c1)CCC1C(C)(C(N)=O)CCCC21C` (stereo not given), the “activity change, positive = activation” value was -36.8%.

As for `C=Cc1c(C)c2cc3nc(cc4[nH]c(cc5nc(cc1[nH]2)C(C)=C5CCC(=O)O)c(CCC(=O)OC)c4C)[C@@]1(C)C3=CC=C(C(=O)OC)[C@H]1C(=O)OC` (tested in a mixture with another compound), the “activity change, positive = activation” value was -35.6% [at 25.6 µM]. As for `C[C@@]12CCC(=O)C=C1C=CC1C2CC[C@]2(C)C1CC[C@@]21CCC(=O)O1` (stereo not given in full), the Potency was 15.8 µM (active). Consider `CCC1OC(=O)C(C)[C@@H](O[C@H]2C[C@@](C)(OC)C(O)C(C)O2)C(C)[C@@H](O[C@@H]2OC(C)CC(N(C)C)C2O)[C@@](C)(O)CC(C)C(=O)[C@@H](C)C(O)[C@]1(C)O` (stereo not given in full), for which the “activity change, positive = activation” value was -56.7%. As to `c1ccc2c(c1)CN1CCCC1=N2`, the “activity change, positive = activation” value was -31.5%. As for `Oc1ccc(C2Oc3cc(O)cc(O)c3CC2O)cc1` (stereo not given), the “activity change, positive = activation” value was -56.5%. As for `COC1=CC(=O)C(O)=C/C1=C\C=C\c1ccccc1`, the “activity change, positive = activation” value is -35.7%. As to `CC(=O)OC1C=C[C@]2(C)C(CC(OC(C)=O)[C@@]3(C)C4=CC(=O)OC(c5ccoc5)[C@]4(C)CCC23)C1(C)C` (stereo not given in full), the Potency is 12.6 µM (active).

Regarding `CC(C)=CCc1c(O)cc2oc(C)cc(=O)c2c1O`, the “activity change, positive = activation” value was -44.2%. On the same count and under the same terms, the figure for `C[C@@H](C(=O)O)c1ccc(C(=O)c2ccccc2)s1` is -38.8% [at 25.6 µM]; for `C#CCCCCCCCCCCCc1ccco1` it is -35.9%; for `COC(=O)C(O)C1C(C)(C)C(OC(C)=O)C2CC3=C4CC(=O)OC(c5ccoc5)[C@]4(C)CCC3[C@@]1(C)C2=O` (stereo not given in full) it is -81.9%. `O=c1cc(-c2cccc(O)c2)oc2ccc(O)cc12`: the “activity change, positive = activation” value is -72.7%. For the molecule `O=C(CC(=O)c1ccccc1)c1ccccc1`, the “activity change, positive = activation” value was -36.2%. Turning to `COc1ccc(C2CC(=O)c3c(O)cc(O)cc3O2)cc1O` (stereo not given), the “activity change, positive = activation” value was -90.2%. Turning to `C=C[C@](C)(O)CCC1C(=C)CCC2[C@@](C)(CO)CCC[C@@]12C` (stereo not given in full), the “activity change, positive = activation” value is -118%.

As to `COc1ccc2c(c1)OC/C(=C\c1ccc(OC)c(O)c1)C2=O`, the “activity change, positive = activation” value was -80.9%. For the molecule `CC(=O)OC1CC(OC(C)=O)[C@]2(C)C(CC(O)[C@]3(C)C2CC[C@@]2(C)C(c4ccoc4)OC(=O)C4O[C@]432)C1(C)C` (stereo not given in full), the “activity change, positive = activation” value was -74.1%.

As to `CCN1CCC[C@@H](OC(=O)C(c2ccccc2)c2ccccc2)C1`, the “activity change, positive = activation” value was -63.1% [at 25.6 µM]. The same measure, in the same setting: the figure for `COc1cc(O)c(C)c(O)c1` is -43.6%. Regarding `C=C1C2CC[C@@]3(C)C(c4ccoc4)OC(=O)C[C@@]13OC1CC(=O)C(C)(C)C(C(O)C(=O)OC)[C@]12C` (stereo not given in full), the “activity change, positive = activation” value was -84.8%. `CC1CC2C3CCC4=CC(=O)C=C[C@]4(C)[C@@]3(Cl)C(O)C[C@]2(C)C1(OC(=O)c1ccco1)C(=O)CCl` (stereo not given in full): the “activity change, positive = activation” value is -82%.

The values are drawn from PubChem BioAssay (NCATS).
